HTR2A ag: agonists of mouse serotonin 5-HT2A receptor (HTR2A); P35363; CHO-K1 mHTR2A beta-arrestin complementation, luminescence; percent of 30 µM serotonin response; activation, % at 7.6 µM; 360,000 compounds, 0.66% hits;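 active means activation above a run cutoff, the mean activation of all tested compounds plus 3 SD, cut at about 14% in these data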
LANA-H2A inh: blocks KSHV LANA binding to histone H2A/H2B; Q9QR71; cell-free LANA-H2A/H2B peptide, fluorescence polarization; inhibition, % (concentration not given with the values); 320,000 compounds, 0.6% hits; in the data active means inhibition mostly above about 10%, no sharp cut-off; inactive means mostly below about 6.7%
TLR4 MyD88 comp: inhibitors of human TLR4-MyD88 binding. inhibition, % at 8.4 µM. O00206+Q99836. HeLa CL3-4 TLR4/MyD88 BLA complementation, FRET ratio. 200,000 compounds, 0.18% hits; in the data active means inhibition above about 25%
NOD2 RIPK2 PPI: NOD2-RIPK2 protein interaction inhibition; O43353; CHO BLA complementation NOD2-RIPK2, CCF4 ratio; inhibition, % at 4.98 µM; 360,000 compounds, 0.38% hits; in the data active means inhibition above about 21%
Target sequence (O43353 whole entry, looked up): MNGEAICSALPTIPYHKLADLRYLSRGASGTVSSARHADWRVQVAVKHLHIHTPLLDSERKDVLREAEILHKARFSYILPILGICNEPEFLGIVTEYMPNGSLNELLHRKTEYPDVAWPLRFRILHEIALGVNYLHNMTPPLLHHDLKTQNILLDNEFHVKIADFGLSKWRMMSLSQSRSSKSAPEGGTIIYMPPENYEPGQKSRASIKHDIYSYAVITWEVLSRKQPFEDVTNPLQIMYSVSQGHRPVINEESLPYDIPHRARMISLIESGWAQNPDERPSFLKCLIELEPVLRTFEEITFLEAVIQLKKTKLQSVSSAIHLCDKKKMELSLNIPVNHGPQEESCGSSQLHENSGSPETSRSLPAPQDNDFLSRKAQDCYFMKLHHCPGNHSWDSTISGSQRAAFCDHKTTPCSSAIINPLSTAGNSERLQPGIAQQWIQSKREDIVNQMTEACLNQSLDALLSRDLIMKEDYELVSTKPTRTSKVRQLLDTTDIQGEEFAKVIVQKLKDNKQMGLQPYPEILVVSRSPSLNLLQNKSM
TLR9-MyD88 block: TLR9-MyD88 interaction inhibition; Q9NR96+Q99836; CHO BLA complementation TLR9-MyD88, CCF4 FRET ratio; inhibition, % at 4.98 µM; 340,000 compounds, 0.21% hits;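 active means inhibition above the mean over all tested compounds plus 3 SD, cut at about 21% in these data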
Rtt109 Vps75: blocks Candida albicans Rtt109/Vps75 acetyltransferase activity. Q5AAJ8. 330,000 compounds, 0.16% hits. inhibition, % at 34.9 µM. AID 540336. purified Rtt109/Vps75, ThioGlo CoA-SH fluorescence, 4 h;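 active means inhibition of at least 50% in every replicate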
Of the large screens only hits and unclear results are named; the others gave an inactive call; ! = not active in a repeat. In the library only some 1.8% were active in any assay of this set; here they are far more common.

CC(C)C(=O)Nc1nnc(CCN2CCCCC2)s1	Rtt109 Vps75 52
COc1ccc(-c2cc(C(=O)O)c3c(C)nn(-c4ccccn4)c3n2)cc1	none (no result: HTR2A ag, LANA-H2A inh, NOD2 RIPK2 PPI, TLR9-MyD88 block, Rtt109 Vps75)
CN1C(=O)/C(=C/c2cc(C(C)(C)C)c(O)c(C(C)(C)C)c2)NC1=S	none
O=C(Cc1ccccc1[N+](=O)[O-])NCCCN1CCOCC1	LANA-H2A inh active
CCC(=O)N[C@H]1C=C[C@H](CC(=O)OC)O[C@@H]1CO	none (no result: LANA-H2A inh, TLR4 MyD88 comp, TLR9-MyD88 block, Rtt109 Vps75)
COc1cccc(C(=O)Nc2ccc3c(c2)C(=O)c2ccccc2C3=O)c1	Rtt109 Vps75 50
CC1CCN(C(=O)CCNS(=O)(=O)c2ccc(Br)cc2)CC1	LANA-H2A inh 24 (no result: TLR4 MyD88 comp)
Cc1cc(C(=O)Nc2ccncc2)c(C)o1	Rtt109 Vps75 51 (no result: LANA-H2A inh, TLR4 MyD88 comp)
COc1cccc(NC(=S)NC2CC(C)CC(C)(C)C2)c1 (stereo unspecified)	none (no result: LANA-H2A inh, TLR4 MyD88 comp, Rtt109 Vps75)
CCN1C/C(=C/c2cccs2)c2nc3ccccc3c(C(=O)O)c2C1	LANA-H2A inh 11 (no result: TLR4 MyD88 comp)
Cc1cccc(CS(=O)(=O)c2nnc([C@H](Cc3ccccc3)NC(=O)OC(C)(C)C)o2)c1	NOD2 RIPK2 PPI 65
CNCCCC12CCC(c3ccccc31)c1ccccc12	LANA-H2A inh 9.6!
COc1ccccc1C(=O)NCC(=O)OC(C)C(=O)N(C)C1CCCCC1 (stereo unspecified)	LANA-H2A inh 19 (no result: TLR4 MyD88 comp)
CC(=O)N1CCN(C(=O)c2ccco2)CC1	none (no result: TLR4 MyD88 comp)
CCN(CC)c1ccc2cc(S(=O)(=O)c3ccc(Cl)cc3)c(=O)oc2c1	LANA-H2A inh 39
CC(C)N(CCn1c(SCC(=O)Nc2cccnc2Cl)nc2ccccc2c1=O)C(C)C	LANA-H2A inh 9.9 (no result: TLR4 MyD88 comp)
COc1cccc(C(=O)NCc2nnc(SCC(=O)Nc3nccs3)n2-c2cccc(C)c2)c1	Rtt109 Vps75 61
CCN(CC)C(=O)C1CCCN(C(=O)c2cc(COc3cccc(OC)c3)on2)C1 (stereo unspecified)	none (no result: TLR4 MyD88 comp)
Cc1cccc(C)c1NC(=O)C1CCCCN1C (stereo unspecified)	LANA-H2A inh 25!
CC1=NN(C(C#N)c2ccccc2O)C(C)(C)C1 (stereo unspecified)	none
COc1ccc(-[n+]2c(C)cc(/C=C3\Sc4ccccc4N3C)cc2C)cc1	Rtt109 Vps75 74
COc1ccc(NC(=O)c2nc(S(=O)(=O)Cc3cccc(C)c3)ncc2Cl)c(OC)c1	none (no result: TLR4 MyD88 comp)
COc1ccc(-c2nn(-c3ccccc3)cc2/C=N/O)cc1	none (no result: TLR4 MyD88 comp)
CCOC(=O)c1c(NC(=O)CSc2nnc(-c3ccccc3)n2CC)sc(C(C)=O)c1C	LANA-H2A inh 23
O=C(NNc1c(F)c(F)cc(F)c1F)c1ccco1	none (no result: TLR4 MyD88 comp)
COC(=O)CCCC1=CC2=C(c3ccccc3)C(=O)C(C)(OC(=O)C3CCCC3)C(=O)C2=CN1c1ccccc1 (stereo unspecified)	none (no result: TLR4 MyD88 comp)
O=C(Cc1ccc(Cl)cc1)NNc1c(F)c(F)cc(F)c1F	LANA-H2A inh 27.3
COc1cccc(Oc2ccc(C(F)(F)F)cc2NC(=O)C2=COCCO2)c1	none (no result: TLR4 MyD88 comp)
O=C1NC[C@H](CCCCN2C[C@H](Cc3ccc(O)cc3)N(CCc3ccc(O)cc3)C(=O)C2=O)N(CCc2ccccc2)C1=O	none (no result: LANA-H2A inh, TLR4 MyD88 comp, TLR9-MyD88 block, Rtt109 Vps75)
CCOC(=O)C1CCN(Cc2c(O)ccc3ccccc23)CC1	none
COC(=O)CCCC1=CC2=C(c3ccccc3)C(=O)C(C)(OC(=O)C3CCCC3)C(=O)C2=CN1C1CC1 (stereo unspecified)	LANA-H2A inh 59 (no result: TLR4 MyD88 comp)
CC(C)(CO)NC(=O)c1ccc2c(c1)C(=O)c1ccccc1-2	none (no result: TLR4 MyD88 comp)
O=C(CCNC(=O)c1ccc(Br)cc1)NCCCN1CCOCC1	LANA-H2A inh 51.1 (no result: TLR4 MyD88 comp)
COc1ccc(-c2nn(-c3ccccc3)cc2/C=N/NS(=O)(=O)c2ccccc2)cc1	LANA-H2A inh 10
CC(Sc1nc2ccccc2[nH]1)C(=O)Nc1ccccc1F (stereo unspecified)	LANA-H2A inh 13.1
Cc1ccccc1CN1CCN(CC2CC3C=CC2C3)CC1 (stereo unspecified)	none
Cc1cccc(OCCC(=O)NNC(=O)Cn2nc(C)cc2C)c1	none (no result: TLR4 MyD88 comp)
Clc1cccc(CN2CCN(c3ncccn3)CC2)c1Cl	none (no result: TLR4 MyD88 comp)
CC(=O)Nc1nc(-c2ccccc2)c(-c2ccccc2)o1	Rtt109 Vps75 59
O=C(CN1CCCc2ccccc21)NCc1ccc2c(c1)OCO2	Rtt109 Vps75 64.0
COc1ccc(N2CCN(c3ncnc4scc(-c5ccc(C)cc5)c34)CC2)cc1	Rtt109 Vps75 52 (no result: TLR4 MyD88 comp)
Cc1ccccc1S(=O)(=O)N1C[C@H]2[C@H]3C(=O)N(c4ccccc4)C(=O)[C@H]3CC(=O)[C@H]2[C@@H]1c1ccc(Cl)cc1	none (no result: LANA-H2A inh, TLR4 MyD88 comp, TLR9-MyD88 block, Rtt109 Vps75)
Cc1cc(C)cc(S(=O)(=O)c2cnc3ccccc3n2)c1	LANA-H2A inh 14
COc1ccc(-c2n[nH]c(C)c2-c2ccc(Cl)cc2)c(O)c1	none
CCc1ccc(OC(=O)c2cccnc2)cc1	none (no result: TLR4 MyD88 comp)
CCOC(=O)N1CCN(Cc2c(O)ccc3ccccc23)CC1	Rtt109 Vps75 133.2 (no result: TLR4 MyD88 comp)
CCOC(=O)CN1C(=O)C(CC)Oc2ccccc21 (stereo unspecified)	none
COc1cc2ccccc2cc1C(=O)OCC(=O)c1c(N)n(C)c(=O)n(C)c1=O	none (no result: TLR4 MyD88 comp)
COc1ccc(N=CC2=C(Nc3ccc(OC)cc3)c3c(C)nn(-c4ccccn4)c3CC2)cc1	LANA-H2A inh 60 (no result: HTR2A ag, NOD2 RIPK2 PPI, TLR9-MyD88 block, Rtt109 Vps75)
COC(=O)CS(=O)(=O)c1nnc([C@H](Cc2ccccc2)NC(=O)OC(C)(C)C)o1	NOD2 RIPK2 PPI 46
O=C(NCCCN1CCOCC1)C(Sc1ccccc1)c1ccccc1 (stereo unspecified)	LANA-H2A inh 52.7
CN(c1cccc(Cl)c1)S(=O)(=O)c1cccc(C(=O)NCc2ccncc2)c1	LANA-H2A inh 53 (no result: TLR4 MyD88 comp)
CCNC(=O)C1(C)CCN1CCC(=O)c1ccc(C)cc1 (stereo unspecified)	none (no result: LANA-H2A inh, TLR4 MyD88 comp, TLR9-MyD88 block, Rtt109 Vps75)
COc1ccc(C=O)c(OC)c1	LANA-H2A inh 12
Cc1ccccc1NC(=O)c1cccc(C(=O)Nc2ccccc2C)n1	none (no result: TLR4 MyD88 comp)
COc1ccc(NC(=O)N(C)C[C@H]2Oc3c(NC(=O)Nc4ccc(C(F)(F)F)cc4)cccc3C(=O)N([C@H](C)CO)C[C@@H]2C)cc1	HTR2A ag 23.1 (no result: TLR4 MyD88 comp)
CCOC(=O)[C@H]1[C@H]2COc3ccccc3[C@@H]2N2C(=O)c3cc(F)ccc3NC(=O)[C@@]12C	none (no result: TLR4 MyD88 comp)
